Screening data as filed in PubChem.
HPGD block = qHTS Assay for Inhibitors of HPGD (15-Hydroxyprostaglandin Dehydrogenase). purified HPGD, NADH fluorescence kinetic, PGE2 substrate. Potency, µM, inactives show top-dose activity change, negative = inhibition, hits mostly inhibitors. 150,000 compounds, 4.3% hits. 15-hydroxyprostaglandin dehydrogenase [NAD(+)] (Homo sapiens), P15428; also: potency is read from the fitted curve at half-maximal effect
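20 nM HPGD preincubated 15 min at room temperature with compound in 50 mM Tris-HCl pH 8, 0.01% Tween 20. Started with 1 mM NAD+ and 30 uM prostaglandin E2; NADH fluorescence (360/450 nm) read 5 times over 30-s intervals, last minus first.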
IMPase Li cell = qHTS Assay for Identifying the Cell-Membrane Permeable IMPase Inhibitors: Potentiation with Lithium; CHO-M1 cells, IP1 TR-FRET (IP-One), carbachol + lithium; Potency, µM (titrated, usually from 59.4 µM), inactives show at the highest dose activity, negative = IMPase inhibition, actives largely listed as inhibitors; 210,000 compounds, 0.35% hits; AID 1457, 2008; active = well fitted curve in the direction sought with a large enough effect; inconclusive = small, poorly fitted or top-dose-only effect, or another doubt; inactive = no such curve, though single readings can be large; an effect the other way counts as inactive or inconclusive;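 also: IP1 builds up when IMPase is blocked and the TR-FRET signal falls; potency is read from the fitted curve at half-maximal effect; plate controls were basal vehicle for no effect and high inhibitor control for full effect; nearly all actives have a fitted effect of over 50% in size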
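Steps: plate 2000 CHO-M1 cells per well and culture 16–30 h; add compound and lithium; incubate 30 min, 37C; add d2-IP1 tracer and Eu cryptate anti-IP1 antibody in lysis buffer; read after 10 min at room temperature.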
IMPase inh = qHTS Assay for Identifying the Cell-Membrane Permeable IMPase Inhibitors; Inositol monophosphatase 1 (Rattus norvegicus), P97697; inhibition (IP1 accumulation), % at 46.1 µM; CHO-M1 cells, IP1 accumulation, HTRF TR-FRET ratio; 120,000 tested, under 10 active; active = well fitted curve in the direction sought with a large enough effect in the signal ratio, not every such curve was filed as active; inconclusive = small, poorly fitted or top-dose-only effect, or a change in a side signal; inactive = no such curve, though single readings can be large or run the other way; the % refers to the signal ratio;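 also: cells stimulated with carbachol in lithium chloride buffer; plate controls were DMSO basal wells for no effect and reference inhibitor wells for full effect; higher means more IMPase inhibition seen as more IP1 and lower FRET ratio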
Target sequence (P97697 whole entry, looked up): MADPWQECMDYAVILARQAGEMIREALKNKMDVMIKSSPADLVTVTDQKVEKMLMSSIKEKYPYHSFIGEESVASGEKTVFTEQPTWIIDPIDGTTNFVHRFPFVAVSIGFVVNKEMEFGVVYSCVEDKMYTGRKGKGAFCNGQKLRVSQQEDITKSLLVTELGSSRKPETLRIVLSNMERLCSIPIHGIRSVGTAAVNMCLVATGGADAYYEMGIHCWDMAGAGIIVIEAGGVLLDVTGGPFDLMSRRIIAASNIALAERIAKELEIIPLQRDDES
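Measured: the HTRF emission ratio (665/620 nm) plus the 620 nm donor channel, each fitted to the Hill equation to give AC50. Cells were CHO-M1 given compounds up to 46 uM and a 30 min carbachol stimulation at 37C.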
ALDH1A1 inh = qHTS Assay for Inhibitors of Aldehyde Dehydrogenase 1 (ALDH1A1). Aldehyde dehydrogenase 1A1 (Homo sapiens), P00352. Purified ALDH1A1, NADH fluorescence, propionaldehyde substrate. Potency, µM (series often up to 75.3 µM), inactives show top-dose activity, negative = inhibition, most hits filed as inhibitors. 220,000 compounds, 7.3% hits. AID 1030, 2008;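 also: potency is read from the fitted curve at half-maximal effect; plate controls were no enzyme wells and a reference inhibitor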
Target sequence (P00352 whole entry, looked up): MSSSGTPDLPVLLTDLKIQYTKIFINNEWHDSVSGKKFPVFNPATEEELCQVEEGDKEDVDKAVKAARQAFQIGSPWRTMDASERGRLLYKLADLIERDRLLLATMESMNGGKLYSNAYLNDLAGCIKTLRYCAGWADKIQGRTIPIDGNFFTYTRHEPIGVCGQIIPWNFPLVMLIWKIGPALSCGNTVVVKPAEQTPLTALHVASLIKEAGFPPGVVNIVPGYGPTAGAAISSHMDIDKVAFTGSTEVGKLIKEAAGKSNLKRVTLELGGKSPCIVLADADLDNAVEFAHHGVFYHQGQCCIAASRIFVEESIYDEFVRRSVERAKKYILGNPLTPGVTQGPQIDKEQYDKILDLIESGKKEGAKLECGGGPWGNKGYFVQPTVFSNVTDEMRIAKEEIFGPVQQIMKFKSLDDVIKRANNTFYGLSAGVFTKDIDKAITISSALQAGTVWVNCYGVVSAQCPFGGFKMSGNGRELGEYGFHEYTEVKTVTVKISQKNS
ALOX12 inhib = qHTS Assay for Inhibitors of 12-hLO (12-human lipoxygenase) | Polyunsaturated fatty acid lipoxygenase ALOX12 (Homo sapiens), P18054 | Potency, µM (doses to about 57.1 µM), without a hit: top-dose activity change, negative = inhibition, hits mostly inhibitors | purified 12-hLO, xylenol orange hydroperoxide absorbance | 150,000 compounds, 0.12% hits; active = well fitted curve in the direction sought with a large enough effect; inconclusive = small, poorly fitted or top-dose-only effect, or another doubt; inactive = no such curve, though single readings can be large; an effect the other way counts as inactive or inconclusive; also: potency is read from the fitted curve at half-maximal effect; nearly all actives have a fitted effect of over 55% in size
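Purified human 12hLO (150 nM), preincubated 15 min with compound, then 40 uM arachidonic acid for 30 min, room temperature, Hepes pH 7.0 with 0.01% Triton X-100. Hydroperoxide detected by ferrous iron/xylenol orange; 573/405 nm absorbance ratio gives reaction progress.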
PNC assembly inh = High Content Assay for Compounds that inhibit the Assembly of the Perinucleolar Compartment. PC3M PTB-GFP, PNC prevalence imaging, 16 h; hits give low values. 140,000 compounds, 3.1% hits. activity change (PNC), negative = inhibition, % at 10 µM;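 active = readout at or below -70, meaning at least 70% loss of cells showing the perinucleolar compartment, a nuclear body marking cancer cells; inconclusive = readout between -30 and a set limit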;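 also: plate controls were DMSO wells for no effect and camptothecin positive control wells for full effect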
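Read-out is percentage of cells bearing a perinucleolar compartment, from automated 20x imaging of fixed, Hoechst-stained PC3M PTB-GFP cells. Cells were seeded 4 h, then exposed 16 h to compound (23 nl of library stock) in duplicate plates.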
* = called active by the depositor; ? = inconclusive; · = no result given; [ ] = dose if it differs, or a comment. Sampled rows, rich in hits. Any-hit rate of the full collection: about 11%. Unless noted, calls follow the shape of the dose curve; as a rule, active = well fitted inhibition curve with a large enough effect (not every such curve was filed as active); inconclusive = small, poorly fitted or top-dose-only effect, or another doubt; inactive = no such curve, though single readings can be large or run the other way. Unless noted, % is scaled to controls: 0 for no effect and ±100 for the full control effect.

SMILES	HPGD block	IMPase Li cell	IMPase inh	ALDH1A1 inh	ALOX12 inhib	PNC assembly inh
S=C(NCCc1ccccc1)Nc1cccc2cnccc12	·	13%	·	20µM*	·	·
Nc1c(-c2cccc([N+](=O)[O-])c2)nc2ccccn12	-22%	46%	·	7.5µM*	0%	-21
O=C(NCc1ccc2c(c1)OCO2)c1ccc(C2SCC(=O)N2Cc2ccco2)cc1 (centres undefined)	?	?	11	7.1µM*	-22%	?
CCOC(=O)OCC1C=C[C@H](c2cc(-c3ccccc3)ccc2O)C(c2ccc(C(C)=O)cc2)O1 (some centres undefined)	·	·	·	6%[13.5 µM]	·	·
O=C(CCC1CCCCC1)NCc1cccs1	10µM*	27%[38.3 µM]	-4	-7%	3%	2
CCCCCCCCCCCCCCCCCC(=O)NCCc1ccc(O)c(O)c1	1%	2%	·	-2%	1%	·
COc1ccc(NC(=S)NC2CCN(Cc3ccccc3)CC2)cc1OC	·	2%	·	1%	·	·
O=C(OCc1nnc(-c2ccccc2)o1)c1cc(=O)c2ccccc2o1	-9%	-2%[38.3 µM]	1	9%	-3%	?
C#C[C@]1(O)CC[C@@H]2[C@H]3CCC4=CCCC[C@@H]4[C@@H]3CC[C@@]21C	-9%	2%	4[20.6 µM]	?	-2%[25.6 µM]	·
CN(c1ccc(C(=O)NCC2CCCO2)cc1)S(C)(=O)=O (centres undefined)	-27%	60%[38.3 µM]	6	0%	7%	-87*
O=C1CSC(c2cccc([N+](=O)[O-])c2)N1c1ccc(O)cc1 (centres undefined)	·	0%	·	5%	·	·
O=C(CSc1nc2ccccc2n1CCc1ccccc1)c1ccc(O)c(O)c1	·	10%	·	14µM*	·	·
Cc1ccc(C(=O)N2CCN(c3cc(=O)[nH]nc3-c3ccccc3)CC2)cc1	0%	-6%[38.3 µM]	-7	16µM*	1%	41
COC(=O)c1cc(NC(=O)CSc2nc(C)cc(=O)[nH]2)cc(C(=O)OC)c1	14µM*	14%[38.3 µM]	5	1%	-8%	35
N#Cc1cc2c(nc1SCc1ccccc1)CCCCC2	-8%	20%[38.3 µM]	12	8%	-4%	-1
COC(=O)C1(C(=O)OC)C[C@@H]2CON=C2[C@H]1c1ccccc1	-11%	13%	·	11%	2%	·
O=C1CCC(=O)N1c1cccc(OS(=O)(=O)c2ccccc2)c1	-6%	3%	·	0.35µM*	2%	?
O=C(CN1C(=O)/C(=C2\SC(=S)N(C3CCS(=O)(=O)C3)C2=O)c2ccccc21)Nc1ccccc1 (centres undefined)	-9%	13%	-3	7.1µM*	0%	-2
COc1cc(C(=S)N2CCCCC2)ccc1OCC(=O)Nc1ccccc1Cl	·	10%	·	-3%	·	·
Clc1ccc(-c2nnc3n2CCCC3)cc1	-29%	8%[38.3 µM]	5	6%	2%	40
CCCCOC(=O)c1c(C)oc2c1cc(NS(=O)(=O)c1cc(OC)ccc1OC)c1ccccc12	·	·	-4	·	·	·
CCCC/C=C/C(NC(=O)Oc1cccc(C(F)(F)F)c1)c1ccccc1 (centres undefined)	-14%	0%	·	-9%	-3%	·
CC(NS(=O)(=O)c1ccc(CCC(=O)N2CCN(C)CC2)cc1)c1ccccc1 (centres undefined)	-1%	30%[38.3 µM]	-21	8%	-4%	-82*
COc1ccccc1NC(=O)Cn1c(=O)n(CC2CCC(C(=O)NCCc3ccccc3)CC2)c(=O)c2ccccc21 (centres undefined)	·	·	-18	·	·	·
O=c1[nH]cnc2c([N+](=O)[O-])cccc12	-9%	23%[38.3 µM]	-1	1%	-3%	18
SMILES	HPGD block	IMPase Li cell	IMPase inh	ALDH1A1 inh	ALOX12 inhib	PNC assembly inh
CCCCNC(=O)CCNS(=O)(=O)c1ccc(Br)cc1	-5%	-2%	-2	-4%	2%	25
Cc1c2oc3c(C)ccc(C(=O)NC4C(=O)NC(C(C)C)C(=O)N5CCCC5C(=O)N(C)CC(=O)N(C)C(C(C)C)C(=O)OC4C)c3nc-2c(C(=O)NC2C(=O)NC(C(C)C)C(=O)N3CCCC3C(=O)N(C)CC(=O)N(C)C(C(C)C)C(=O)OC2C)c(N)c1=O (centres undefined)	·	-8%	·	-3%	·	·
CCc1nc(SCC(=O)c2ccccc2)c2ccccc2n1	·	4%	·	?	·	·
O=C(O)CC(C(=O)O)N1C(=O)/C(=C/c2ccc(-c3nc4ccccc4s3)o2)SC1=S (centres undefined)	25µM*	6%	9	10µM*	-9%	?
Cn1c(Cn2nnc3ccccc32)nnc1SCC(=O)N1CCc2ccccc21	-9%	-3%[38.3 µM]	8	28µM*	2%	?
O=C(Nc1ccccc1)NC1CCN(Cc2nnnn2C2CCCCC2)CC1	-11%	-2%[38.3 µM]	1	14µM*	0%	-15
CN(O)/C=C/C(=O)c1ccc(Br)cc1	·	4%	·	13µM*	·	·
CC(C)(C)SCCNC(=O)/C=C/c1cccc([N+](=O)[O-])c1	-7%	-2%	·	14µM*	-5%	29
N#Cc1c(-c2cccs2)nc(SCC(=O)c2cccs2)[nH]c1=O	16µM*	?	-28	-2%	-3%	11
Cc1nc2ccccc2n1-c1ccccc1	-14%	6%[38.3 µM]	-7	9%	-6%	?
Cc1ccc(C(=O)N(c2ccc(C)cc2)S(=O)(=O)c2ccc(Cl)cc2)cc1	·	·	-9	·	·	·
O=C1CC(c2ccccc2)CC(O)=C1C=NCCN1CCNCC1 (centres undefined)	-10%	4%[38.3 µM]	7	1%	-2%	19
COc1ccc(OC)c(C2=NOC(C(=O)NCC3CCCO3)C2)c1 (centres undefined)	?	2%[38.3 µM]	4	?	-4%	-5
NC(Cc1cc(I)c(Oc2cc(I)c(O)c(I)c2)c(I)c1)C(=O)O (centres undefined)	-17%	7%	·	16µM*	-14%	·
N#CC1=C(N)N2C(=C(C#N)C13CCN(Cc1ccccc1)CC3)Nc1ccccc12	-16%	-3%	10	?	-2%	-5
Cc1ccc(-c2c3c([nH]c(=S)c2C#N)CCCC3)o1	8.9µM*	-27%[38.3 µM]	-9	7.9µM*	-22%	-5
O=C(NCCN1CCCCC1)c1ccc(-n2c(=O)c(=O)[nH]c3ccccc32)cc1	-8%	·	·	0%	-6%	·
COC(=O)c1ccc(CSc2nc3ccccc3c(=O)n2-c2ccc(OC)c(OC)c2)o1	-17%	11%[38.3 µM]	-2	-2%	-10%	6
COc1ccc(-n2c(=O)c(-c3cc(F)cc(F)c3)nc3cnc(N(C)C)nc32)cc1	·	-29%	·	?	·	·
N#Cc1ccccc1Cn1c(=O)n(-c2ccc(CC(=O)NCc3ccco3)cc2)c(=O)c2sccc21	-8%	21%[38.3 µM]	2	2%	1%	-5
